{
  "source": "PubChem BioAssay (Tox21)",
  "key": {"[1]": {"test": "qHTS assay to identify small molecule antagonists of the estrogen related receptor (ERR) signaling pathway - cell viability counter screen (AID 1224818); further: series mostly up to about 46 µM", "how_it_was_run": "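Fluorescence from CellTiter-Fluor, read 30 min after reagent addition at 37 C, measured viability of ERR cells exposed to compounds for 17.5 h. Cells had settled 6 h before dosing.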"}, "[2]": {"test": "qHTS assay to identify small molecule antagonists of the estrogen related receptor (ERR) signaling pathway from Tox21 library - cell viability counter screen (AID 1224834); further: nearly all actives have a fitted effect of over 30% in size; further: potency means the concentration at half of the fitted maximal effect", "how_it_was_run": "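Multiplexed viability counter screen in ERR cells: 17.5 h compound exposure at 37 C, CellTiter-Fluor added, 30 min at 37 C/5% CO2, fluorescence read.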"}, "[3]": {"test": "qHTS assay to identify small molecule agonists of the constitutive androstane receptor (CAR) signaling pathway - cell viability counter screen (AID 1224836); further: nearly all actives have a fitted effect of over 45% in size; further: potency means the concentration at half of the fitted maximal effect", "how_it_was_run": "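Cells were seeded and incubated 4 hrs. Compounds were added across 15 concentrations together with PK11195 at 0.75 uM final. Plates were incubated 23 hrs at 37 C. CellTiter-Fluor was added and fluorescence measured.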"}, "[4]": {"test": "qHTS assay to identify small molecule antagonists of the constitutive androstane receptor (CAR) signaling pathway - cell viability counter screen (AID 1224837); further: nearly all actives have a fitted effect of over 45% in size; further: potency means the concentration at half of the fitted maximal effect", "how_it_was_run": "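Read-out: CellTiter-Fluor fluorescence after 23 hr at 37 C/5% CO2. Cells: HepG2 double-stable for hCAR and CYP2B6-2.2kb. Compounds tested at 15 concentrations in the presence of CITCO, final concentration 50 nM.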"}, "[5]": {"test": "qHTS assay to identify small molecule antagonists of the estrogen related receptor signaling pathway with the pleiotropic PPARgamma coactivator (PGC) cell viability counter screen (AID 1224822; further: potency means the concentration at half of the fitted maximal effect)", "how_it_was_run": "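Fluorescence read-out of CellTiter-Fluor after 30 min at 37 C; PGC/ERR cells, 2,000 per well, had been exposed to DMSO-dissolved compounds for 17.5 h following a 6 h pre-incubation.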"}, "[6]": {"target": "Luciferin 4-monooxygenase (Photinus pyralis) (UniProt P08659)", "sequence (P08659 whole entry, looked up)": "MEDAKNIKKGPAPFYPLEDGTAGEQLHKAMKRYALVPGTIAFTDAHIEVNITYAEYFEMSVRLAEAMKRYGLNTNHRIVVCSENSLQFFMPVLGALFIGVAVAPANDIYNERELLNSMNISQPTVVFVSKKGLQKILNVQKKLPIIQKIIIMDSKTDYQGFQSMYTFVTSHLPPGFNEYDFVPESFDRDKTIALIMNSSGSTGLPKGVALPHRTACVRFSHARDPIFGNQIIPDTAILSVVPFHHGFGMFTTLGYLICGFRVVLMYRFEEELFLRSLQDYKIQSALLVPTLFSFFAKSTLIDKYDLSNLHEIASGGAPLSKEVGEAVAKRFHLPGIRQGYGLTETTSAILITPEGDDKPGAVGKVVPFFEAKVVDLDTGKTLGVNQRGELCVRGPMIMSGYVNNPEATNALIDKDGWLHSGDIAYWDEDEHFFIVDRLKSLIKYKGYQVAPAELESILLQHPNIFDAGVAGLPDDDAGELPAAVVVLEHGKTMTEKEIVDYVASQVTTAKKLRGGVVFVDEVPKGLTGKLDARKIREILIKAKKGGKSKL", "test": "qHTS assay to identify small molecule inhibitors of firefly luciferase (AID 1224835); further: series mostly up to about 120 µM; nearly all actives have a fitted effect of over 25% in size", "how_it_was_run": "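Biochemical qHTS: compounds run as interplate titrations against purified firefly enzyme, with D-luciferin and ATP each at its KM concentration. Light output recorded by CCD imaging.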"}, "[7]": {"test": "qHTS assay to identify small molecule antagonists of the estrogen related receptor (ERR) signaling pathway (AID 1224819; further: nearly all actives have a fitted effect of over 50% in size; further: potency means the concentration at half of the fitted maximal effect)", "how_it_was_run": "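Luminescence readout (One-Glo, 30 min, RT) of ERR cell line after 18 h compound exposure at 37 C; cells seeded 2,000/well, pre-incubated 6 h, compounds pinned from DMSO stocks.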"}, "[8]": {"test": "qHTS assay to identify small molecule agonists of the estrogen related receptor (ERR) signaling pathway (AID 1224820); further: potency means the concentration at half of the fitted maximal effect", "how_it_was_run": "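After 6 h plating (2,000 cells/well) and 18 h compound treatment at 37 C, ERR cells were lysed with One-Glo and luminescence read after 30 min at room temperature.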"}, "[9]": {"system": "estrogen-related receptor alpha (ERRalpha) with PGC-1alpha coactivator, human", "test": "qHTS assay to identify small molecule antagonists of the estrogen related receptor signaling pathway with the pleiotropic PPARgamma coactivator (PGC) (AID 1224821; calls by dose curve;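 further: series mostly up to about 46 µM; lower luminescence signal means antagonism of PGC/ERR signalling; nearly all actives have a fitted effect of over 50% in size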)", "how_it_was_run": "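Luminescence from One-Glo luciferase reagent (30 min, room temperature) measured after 18 h compound treatment at 37 °C. Cells carry the PGC/ERR reporter and were seeded 6 h prior to dosing.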"}, "[10]": {"test": "qHTS assay to identify small molecule agonists of the estrogen related receptor signaling pathway with the pleiotropic PPARgamma coactivator (PGC) (AID 1224823)", "how_it_was_run": "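Luminescence from One-Glo reagent (30 min, room temperature) was read after 18 h compound treatment at 37 C of PGC/ERR cells plated 6 h beforehand; compounds delivered in DMSO by pin tool.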"}},
  "note": "Records with an inconclusive call do not appear. A call without a number means that no potency is given here. Active and inactive are the calls of the source. Unless noted, the call rests on the fitted dose curve; in most records, active means well fitted curve in the direction sought with a large enough effect in the repeat runs; inconclusive means weak or mixed curves; inactive means no such curve, though single readings can be large; an effect the other way counts as inactive or inconclusive.",
  "data": [
    {"smiles": "CC(=O)[C@]1(O)Cc2c(O)c3c(c(O)c2[C@@H](O[C@H]2C[C@H](N)[C@H](O)[C@H](C)O2)C1)C(=O)c1ccccc1C3=O", "values": [
      {"measurement": "Potency", "setting": "[1]", "result": "inactive"},
      {"measurement": "Potency", "setting": "[2]", "result": "1.06 µM (active)"},
      {"measurement": "Potency", "setting": "[3]", "result": "2.66 µM (active)"},
      {"measurement": "Potency", "setting": "[4]", "result": "2.11 µM (active)"}
    ]},
    {"smiles": "Cn1c(=O)[nH]c2ncn(C)c2c1=O", "values": [
      {"measurement": "Potency", "setting": "[1]", "result": "inactive"},
      {"measurement": "Potency", "setting": "[5]", "result": "inactive"},
      {"measurement": "Potency", "setting": "[2]", "result": "inactive"},
      {"measurement": "Potency", "setting": "[6]", "result": "inactive"},
      {"measurement": "Potency", "setting": "[3]", "result": "inactive"},
      {"measurement": "Potency", "setting": "[4]", "result": "inactive"}
    ]},
    {"smiles": "C=C[C@H]1CN2CC[C@@H]1C[C@H]2[C@H](O)c1ccnc2ccc(OC)cc12", "values": [
      {"measurement": "Potency", "setting": "[1]", "result": "inactive"},
      {"measurement": "Potency", "setting": "[5]", "result": "inactive"}
    ]},
    {"smiles": "NC(N)=NC(=O)c1nc(Cl)c(N2CCCCCC2)nc1N", "values": [
      {"measurement": "Potency", "setting": "[7]", "result": "11.9 µM (active)"},
      {"measurement": "Potency", "setting": "[8]", "result": "inactive"},
      {"measurement": "Potency", "setting": "[9]", "result": "inactive"}
    ]},
    {"smiles": "COc1cc(NS(C)(=O)=O)ccc1Nc1c2ccccc2nc2ccccc12", "values": [
      {"measurement": "Potency", "setting": "[7]", "result": "0.779 µM (active)"},
      {"measurement": "Potency", "setting": "[8]", "result": "inactive"},
      {"measurement": "Potency", "setting": "[9]", "result": "inactive"},
      {"measurement": "Potency", "setting": "[5]", "result": "18.1 µM (active)"}
    ]},
    {"smiles": "CN1C2CCC1CC(OC(=O)C(O)c1ccccc1)C2", "note": "(stereo not drawn)", "values": [
      {"measurement": "Potency", "setting": "[7]", "result": "inactive"},
      {"measurement": "Potency", "setting": "[8]", "result": "inactive"},
      {"measurement": "Potency", "setting": "[9]", "result": "inactive"},
      {"measurement": "Potency", "setting": "[5]", "result": "inactive"}
    ]},
    {"smiles": "CCCCCC(O)CCCC(=O)O", "note": "(stereo not drawn)", "values": [
      {"measurement": "Potency", "setting": "[7]", "result": "inactive"},
      {"measurement": "Potency", "setting": "[8]", "result": "inactive"},
      {"measurement": "Potency", "setting": "[9]", "result": "inactive"},
      {"measurement": "Potency", "setting": "[5]", "result": "inactive"}
    ]},
    {"smiles": "O=c1onc2n1-c1cc(Br)ccc1OC2", "values": [
      {"measurement": "Potency", "setting": "[7]", "result": "inactive"},
      {"measurement": "Potency", "setting": "[8]", "result": "inactive"},
      {"measurement": "Potency", "setting": "[9]", "result": "inactive"},
      {"measurement": "Potency", "setting": "[5]", "result": "inactive"},
      {"measurement": "Potency", "setting": "[10]", "result": "inactive"}
    ]},
    {"smiles": "COc1cc(C(O)CO)ccc1O", "note": "(stereo not drawn)", "values": [
      {"measurement": "Potency", "setting": "[1]", "result": "inactive"},
      {"measurement": "Potency", "setting": "[5]", "result": "inactive"}
    ]},
    {"smiles": "N=C(N)c1ccc(OCCCCCOc2ccc(C(=N)N)cc2)cc1", "note": "(tested in a mixture with another compound)", "values": [
      {"measurement": "Potency", "setting": "[1]", "result": "inactive"},
      {"measurement": "Potency", "setting": "[5]", "result": "inactive"},
      {"measurement": "Potency", "setting": "[10]", "result": "inactive"}
    ]},
    {"smiles": "c1ccc(C2CN3CCSC3=N2)cc1", "note": "(stereo not drawn)", "values": [
      {"measurement": "Potency", "setting": "[1]", "result": "inactive"},
      {"measurement": "Potency", "setting": "[5]", "result": "inactive"}
    ]},
    {"smiles": "O=Nc1c(-c2c(O)[nH]c3ccccc23)[nH]c2ccccc12", "values": [
      {"measurement": "Potency", "setting": "[7]", "result": "inactive"},
      {"measurement": "Potency", "setting": "[8]", "result": "2.87 µM (active)"},
      {"measurement": "Potency", "setting": "[9]", "result": "inactive"},
      {"measurement": "Potency", "setting": "[5]", "result": "13.9 µM (active)"}
    ]},
    {"smiles": "COc1cc2c(cc1OC)C1CC(=O)C(CC(C)C)CN1CC2", "note": "(stereo not drawn)", "values": [
      {"measurement": "Potency", "setting": "[1]", "result": "inactive"},
      {"measurement": "Potency", "setting": "[5]", "result": "inactive"}
    ]},
    {"smiles": "C=C[C@H]1CN2CC[C@@H]1C[C@@H]2[C@@H](O)c1ccnc2ccc(OC)cc12", "values": [
      {"measurement": "Potency", "setting": "[1]", "result": "inactive"},
      {"measurement": "Potency", "setting": "[5]", "result": "inactive"}
    ]},
    {"smiles": "COC(=O)C(C)(N)Cc1ccc(O)cc1", "note": "(stereo not drawn)", "values": [
      {"measurement": "Potency", "setting": "[7]", "result": "inactive"},
      {"measurement": "Potency", "setting": "[8]", "result": "inactive"},
      {"measurement": "Potency", "setting": "[9]", "result": "inactive"},
      {"measurement": "Potency", "setting": "[5]", "result": "inactive"}
    ]},
    {"smiles": "CC(C)NC[C@H](O)COc1ccc(CC(N)=O)cc1", "values": [
      {"measurement": "Potency", "setting": "[1]", "result": "inactive"},
      {"measurement": "Potency", "setting": "[5]", "result": "inactive"}
    ]},
    {"smiles": "CCC1(O)CC2CN(CCc3c([nH]c4ccccc34)[C@@](C(=O)OC)(c3cc4c(cc3OC)N(C=O)C3[C@]45CCN4CC=C[C@@](CC)([C@@H](OC(C)=O)[C@]3(O)C(=O)OC)[C@H]45)C2)C1", "note": "(stereo partly drawn)", "values": [
      {"measurement": "Potency", "setting": "[1]", "result": "inactive"},
      {"measurement": "Potency", "setting": "[5]", "result": "inactive"}
    ]},
    {"smiles": "CSc1nc(N)c2ncn([C@@H]3O[C@H](COP(=O)(O)OP(=O)(O)O)C(O)[C@H]3O)c2n1", "note": "(stereo partly drawn)", "values": [
      {"measurement": "Potency", "setting": "[7]", "result": "inactive"},
      {"measurement": "Potency", "setting": "[8]", "result": "inactive"},
      {"measurement": "Potency", "setting": "[9]", "result": "inactive"},
      {"measurement": "Potency", "setting": "[5]", "result": "inactive"}
    ]},
    {"smiles": "CN1C2CC(OC(=O)[C@H](CO)c3ccccc3)CC1C1OC12", "note": "(stereo partly drawn)", "values": [
      {"measurement": "Potency", "setting": "[1]", "result": "inactive"},
      {"measurement": "Potency", "setting": "[5]", "result": "inactive"}
    ]},
    {"smiles": "O=C1NC(O)=NC1(c1ccccc1)c1ccccc1", "values": [
      {"measurement": "Potency", "setting": "[1]", "result": "inactive"},
      {"measurement": "Potency", "setting": "[5]", "result": "inactive"}
    ]}
  ]
}
